Our source for the binding signal values is article PMC8384837, “Expanding the binding specificity for RNA recognition by a PUF domain”.

Holding throughout (test): yeast three-hybrid, YBZ-1, SC-Leu-His + 0.5 mM 3-AT, 4 days
Common to all, as to settings: tags: N-Gal4 AD-HA kept; label: inside an RPR1-promoter hybrid RNA with tandem MS2 sites; ssRNA

For one assay, the target named is T1, PUM1 PUF domain R6-YWL (Homo sapiens, UniProt Q14671 828-1176, N1043Y;Y1044W;Q1047L).
T1 sequence: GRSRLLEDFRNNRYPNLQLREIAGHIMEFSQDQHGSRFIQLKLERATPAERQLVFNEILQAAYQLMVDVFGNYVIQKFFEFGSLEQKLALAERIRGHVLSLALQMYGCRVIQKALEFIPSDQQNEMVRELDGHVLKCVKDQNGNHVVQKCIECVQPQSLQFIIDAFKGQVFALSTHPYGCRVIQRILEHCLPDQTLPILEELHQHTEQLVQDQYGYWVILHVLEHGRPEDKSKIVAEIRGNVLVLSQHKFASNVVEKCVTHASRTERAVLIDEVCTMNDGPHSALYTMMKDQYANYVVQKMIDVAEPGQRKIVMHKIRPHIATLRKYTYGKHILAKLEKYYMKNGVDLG
A digest of the protocol:
(§1)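 A centromeric plasmid in strain YBZ-1 co-expressed Pumilio-1 PUF domain libraries, randomized at the three base-contacting residues of each repeat, with matching RNA elements; the strain carries a LexA–MS2 coat fusion and a HIS3 reporter. After four days on SC-Leu (input) or SC-Leu-His + 0.5 mM 3-AT (selection), the repeat regions were PCR-amplified and Illumina-sequenced. The interaction score is the log change in variant frequency from input to selection, using log2 and a pseudocount of 1 where absent.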

Another assay addresses PUM1 PUF domain R3-EHG (Homo sapiens, UniProt Q14671 828-1176, C935E;R936H;Q939G). Put shortly: as §1
Another assay concerns the target PUM1 PUF domain R3-YYS (Homo sapiens, UniProt Q14671 828-1176, C935Y;R936Y;Q939S). A digest of the protocol:
as §1

The target of another assay is PUM1 PUF domain R3-LWC (Homo sapiens, UniProt Q14671 828-1176, C935L;R936W;Q939C). A digest of the protocol:
as §1

Another assay deals with PUM1 PUF domain R3-GPE (Homo sapiens, UniProt Q14671 828-1176, C935G;R936P;Q939E). A digest of the protocol:
as §1

A further assay addresses PUM1 PUF domain R5-LNA (Homo sapiens, UniProt Q14671 828-1176, C1007L;R1008N;Q1011A). A digest of the protocol:
as §1

The target in the next assay is PUM1 PUF domain R5-GRV (Homo sapiens, UniProt Q14671 828-1176, C1007G;Q1011V). Put shortly: as §1
In a further assay the target is PUM1 PUF domain R5-HLE (Homo sapiens, UniProt Q14671 828-1176, C1007H;R1008L;Q1011E). Put shortly:
as §1

The target of the next assay is PUM1 PUF domain R7-VVK (Homo sapiens, UniProt Q14671 828-1176, S1079V;N1080V;E1083K). Put shortly:
as §1

The next assay has as its target PUM1 PUF domain R1-SKR (Homo sapiens, UniProt Q14671 828-1176, R864K;Q867R). A digest of the protocol:
as §1

The next assay concerns the target PUM1 PUF domain R1-RYQ (Homo sapiens, UniProt Q14671 828-1176, S863R;R864Y). Put shortly:
as §1

A further assay has as its target PUM1 PUF domain R1-KPL (Homo sapiens, UniProt Q14671 828-1176, S863K;R864P;Q867L). Put shortly: as §1
In the next assay the target is PUM1 PUF domain R1-RPC (Homo sapiens, UniProt Q14671 828-1176, S863R;R864P;Q867C). Put shortly:
as §1

The next assay has as its target PUM1 PUF domain R4-DWG (Homo sapiens, UniProt Q14671 828-1176, N971D;H972W;Q975G). A digest of the protocol: as §1
The target of another assay is PUM1 PUF domain R4-WHG (Homo sapiens, UniProt Q14671 828-1176, N971W;Q975G). A digest of the protocol:
as §1

In the next assay the target is PUM1 PUF domain R4-HWP (Homo sapiens, UniProt Q14671 828-1176, N971H;H972W;Q975P). A digest of the protocol: as §1
The next assay has as its target PUM1 PUF domain R4-GPT (Homo sapiens, UniProt Q14671 828-1176, N971G;H972P;Q975T). Put shortly: as §1
The target in the next assay is PUM1 PUF domain R2-LWQ (Homo sapiens, UniProt Q14671 828-1176, N899L;Y900W). Put shortly: as §1
The target of the next assay is PUM1 PUF domain R2-DRQ (Homo sapiens, UniProt Q14671 828-1176, N899D;Y900R). A digest of the protocol:
as §1

A further assay deals with PUM1 PUF domain R3-RTV (Homo sapiens, UniProt Q14671 828-1176, C935R;R936T;Q939V). Put shortly: as §1

In the case of “GGCUAGAACUAGUGGAUCCCCCGGCGCCCGGCGGCUCGAGCCCGGGUAAGUGAAAAUAGUCUGCAUGCCGCCGGGCGCCAUGCCUGCAGGUCGACUCUAGAAAACAUG”, the binding signal in the assay with PUM1 PUF domain R6-YWL was 7.77 log2 enrichment (interaction score).
For the sequence “GGCUAGAACUAGUGGAUCCCCCGGCGCCCGGCGGCUCGAGCCCGGGUAAGUGUAAGUAGUCUGCAUGCCGCCGGGCGCCAUGCCUGCAGGUCGACUCUAGAAAACAUG”, the binding signal in the assay with PUM1 PUF domain R3-EHG is 4.29 log2 enrichment (interaction score); with PUM1 PUF domain R3-YYS, 6.91 log2 enrichment (interaction score); with PUM1 PUF domain R3-LWC, 3.65 log2 enrichment (interaction score); in the assay with PUM1 PUF domain R3-GPE, 5.98 log2 enrichment (interaction score).
With “GGCUAGAACUAGUGGAUCCCCCGGCGCCCGGCGGCUCGAGCCCGGGUAAGUGUUAAUAGUCUGCAUGCCGCCGGGCGCCAUGCCUGCAGGUCGACUCUAGAAAACAUG”, the binding signal with PUM1 PUF domain R5-LNA is 4.02 log2 enrichment (interaction score); with PUM1 PUF domain R5-GRV it was 3.07 log2 enrichment (interaction score); with PUM1 PUF domain R5-HLE, 2.54 log2 enrichment (interaction score).
With “GGCUAGAACUAGUGGAUCCCCCGGCGCCCGGCGGCUCGAGCCCGGGUAAGUUUAAAUAGUCUGCAUGCCGCCGGGCGCCAUGCCUGCAGGUCGACUCUAGAAAACAUG”, in the assay with PUM1 PUF domain R7-VVK, the binding signal was 3.27 log2 enrichment (interaction score).
Regarding “GGCUAGAACUAGUGGAUCCCCCGGCGCCCGGCGGCUCGAGCCCGGGUAAGUGUAAAUCGUCUGCAUGCCGCCGGGCGCCAUGCCUGCAGGUCGACUCUAGAAAACAUG”, the binding signal in the assay with PUM1 PUF domain R1-SKR is 3.09 log2 enrichment (interaction score); with PUM1 PUF domain R1-RYQ it was 5.27 log2 enrichment (interaction score); in the assay with PUM1 PUF domain R1-KPL, 2.58 log2 enrichment (interaction score); with PUM1 PUF domain R1-RPC, 2.57 log2 enrichment (interaction score).
“GGCUAGAACUAGUGGAUCCCCCGGCGCCCGGCGGCUCGAGCCCGGGUAAGUGUACAUAGUCUGCAUGCCGCCGGGCGCCAUGCCUGCAGGUCGACUCUAGAAAACAUG”: the binding signal in the assay with PUM1 PUF domain R4-DWG is 2.61 log2 enrichment (interaction score).
In the case of “GGCUAGAACUAGUGGAUCCCCCGGCGCCCGGCGGCUCGAGCCCGGGUAAGUGUAAAUUGUCUGCAUGCCGCCGGGCGCCAUGCCUGCAGGUCGACUCUAGAAAACAUG”, the binding signal was 4.14 log2 enrichment (interaction score) in the assay with PUM1 PUF domain R1-RYQ, 3.37 log2 enrichment (interaction score) in the assay with PUM1 PUF domain R1-KPL and 1.56 log2 enrichment (interaction score) with PUM1 PUF domain R1-RPC.
For the sequence “GGCUAGAACUAGUGGAUCCCCCGGCGCCCGGCGGCUCGAGCCCGGGUAAGUGUGAAUAGUCUGCAUGCCGCCGGGCGCCAUGCCUGCAGGUCGACUCUAGAAAACAUG”, in the assay with PUM1 PUF domain R5-GRV, the binding signal is 2.53 log2 enrichment (interaction score).
With “GGCUAGAACUAGUGGAUCCCCCGGCGCCCGGCGGCUCGAGCCCGGGUAAGUGUAUAUAGUCUGCAUGCCGCCGGGCGCCAUGCCUGCAGGUCGACUCUAGAAAACAUG”, the binding signal was 3.79 log2 enrichment (interaction score) with PUM1 PUF domain R4-WHG, 4.56 log2 enrichment (interaction score) with PUM1 PUF domain R4-DWG, 4.4 log2 enrichment (interaction score) with PUM1 PUF domain R4-HWP and 2.14 log2 enrichment (interaction score) with PUM1 PUF domain R4-GPT.
For the sequence “GGCUAGAACUAGUGGAUCCCCCGGCGCCCGGCGGCUCGAGCCCGGGUAAGUGUAAAUAGUCUGCAUGCCGCCGGGCGCCAUGCCUGCAGGUCGACUCUAGAAAACAUG”, the binding signal with PUM1 PUF domain R2-LWQ was 1.66 log2 enrichment (interaction score); in the assay with PUM1 PUF domain R3-EHG, 2.53 log2 enrichment (interaction score); with PUM1 PUF domain R1-RYQ it was 2.21 log2 enrichment (interaction score); with PUM1 PUF domain R4-DWG, 5.39 log2 enrichment (interaction score); with PUM1 PUF domain R4-HWP, 5.47 log2 enrichment (interaction score); in the assay with PUM1 PUF domain R5-GRV, 2.75 log2 enrichment (interaction score). For the same sequence, the results for the binding signal with PUM1 PUF domain R4-GPT and in the assay with PUM1 PUF domain R5-HLE were 2.42 log2 enrichment (interaction score) and 1.15 log2 enrichment (interaction score), respectively.
As to “GGCUAGAACUAGUGGAUCCCCCGGCGCCCGGCGGCUCGAGCCCGGGUAAGUGUAAAAAGUCUGCAUGCCGCCGGGCGCCAUGCCUGCAGGUCGACUCUAGAAAACAUG”, the binding signal is 8.53 log2 enrichment (interaction score) in the assay with PUM1 PUF domain R2-LWQ and 2.96 log2 enrichment (interaction score) in the assay with PUM1 PUF domain R2-DRQ.
On to “GGCUAGAACUAGUGGAUCCCCCGGCGCCCGGCGGCUCGAGCCCGGGUAAGUGUAAUUAGUCUGCAUGCCGCCGGGCGCCAUGCCUGCAGGUCGACUCUAGAAAACAUG”, for which the binding signal was 5.05 log2 enrichment (interaction score) in the assay with PUM1 PUF domain R3-EHG, 2.72 log2 enrichment (interaction score) with PUM1 PUF domain R3-RTV and 2.16 log2 enrichment (interaction score) in the assay with PUM1 PUF domain R3-LWC.
As to “GGCUAGAACUAGUGGAUCCCCCGGCGCCCGGCGGCUCGAGCCCGGGUAAGUGUCAAUAGUCUGCAUGCCGCCGGGCGCCAUGCCUGCAGGUCGACUCUAGAAAACAUG”, the binding signal with PUM1 PUF domain R5-HLE is 0.68 log2 enrichment (interaction score).
